The text below walks through data of PubChem BioAssay AID1259418 (Broad Institute, 2018).

Out of some 3,400 compounds screened, about 840 (25%) were called active. Not shown: some 11% with an inconclusive outcome. Not all results are given here. Results with a measured potency or affinity are listed apart. A number with no mark means an inactive call.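 How the source made its calls: active means fitted half-maximal concentration of signal decrease at or below twice the sample's top tested concentration; inconclusive means flat curve between -70 and -30 percent, or poor fit; inactive means flat within 30 percent, signal rise, or potency above limit.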

The test in a line: T. gondii growth inhibition with IFN-gamma, dose response, cell-based, ME49Luc, HeLa, luciferase, 72 h (AID 1259418). The settings on record: T. gondii ME49Luc in IFN-y HeLa, stronger effect = lower value, -100% = high-dose IFN-γ control wells; at 19.5 µM unless noted.
For `NC(=O)C1(N2CCCCC2)CCN(c2ccc(NC(=O)c3ccc(Cl)cc3)cc2C(=O)O)CC1`, the max activity is 20.8%. For `CCN1C(=O)CCCC12CCCN(C(=O)c1ccc3ncccc3c1)C2` (centres undefined), the max activity was -6.92% [at 5 µM]. Under `Cc1ccccc1C(=O)N1CCC(N2CCOCC2)CC1C(=O)O` (centres undefined) stands 15.5%. The same measure for `Cc1ccc(C)c(-c2coc(-c3ccc(NC(=O)COc4ccccc4C)cc3)n2)c1`: -11.5%. `COCC(=O)N1[C@H](C#N)[C@H](c2ccc(C#Cc3ccccc3F)cc2)[C@H]1CO`: the max activity is -13.1% [at 10 µM]. Turning to `N#C[C@@H]1[C@@H](c2ccc(C#Cc3cccnc3)cc2)[C@@H](CO)N1C(=O)NC1CCCCC1`, the max activity is -10.3% [at 10 µM]. Take `Cc1cc(C)n(C)c(=O)c1C(=O)N1CCOC(C(F)(F)F)C1` (centres undefined): the max activity was 34.4%. Take `Cc1ccc(-c2coc(-c3ccc(NC(=O)CC(C)C)cc3)n2)c(C)c1`: the max activity is 14.2% [at 10 µM]. Turning to `CCN(C)C(=O)c1cnc(-c2noc3cc(N4CCCCC4)ccc23)s1`, the max activity was 35.7% [at 10 µM]. For `COc1ccc(NC(=O)Nc2ccc(-c3nc(-c4cccc(Br)c4)co3)cc2)cc1OC`, the max activity is 8.18% [at 0.35 µM]. With `O=C(Nc1ccc(-c2nc(-c3ccccc3)co2)cc1)Nc1ccc(F)cc1F`, the max activity was 65.6%. With `CCOC(=O)CSC1=Nc2ccccc2C2=NC(CCC(=O)NCc3ccccc3)C(=O)N12` (centres undefined), the max activity is 43.1%. As for `O=C(CC1N=C2c3ccccc3N=C(SCc3cccc(F)c3)N2C1=O)NCc1ccccc1` (centres undefined), the max activity is -15% [at 1.35 µM]. On to `COc1ccccc1CNC(=O)CCC1N=C2c3ccccc3N=C(SCc3ccc(F)cc3)N2C1=O` (centres undefined), for which the max activity is 14.5% [at 0.16 µM]. The same measure for `O=C(CCC1N=C2c3ccccc3N=C(SCc3cccc(F)c3)N2C1=O)NC1CCCCC1` (centres undefined): -18.1% [at 2.6 µM]; for `CCOC(=O)CSC1=Nc2ccccc2C2=NC(CCC(=O)NCc3ccc(F)cc3)C(=O)N12` (centres undefined): 24.5% [at 2.6 µM]; for `N#CCSC1=Nc2ccccc2C2=NC(CCC(=O)NCc3ccc(F)cc3)C(=O)N12` (centres undefined): 22.5% [at 0.35 µM]. On to `Cc1ccc(CSC2=Nc3ccccc3C3=NC(CCC(=O)NC4CCCCC4)C(=O)N23)cc1` (centres undefined), for which the max activity is -23.8%. As for `O=C(CCC1N=C2c3ccccc3N=C(SCc3cccc(F)c3)N2C1=O)NCc1ccco1` (centres undefined), the max activity was 10.2%. For `C/C=C/c1ccc(C2[C@H]3CNC[C@@H]2N3S(=O)(=O)c2cccc(F)c2)cc1` (some centres undefined), the max activity is 51.2%. Take `O=C(CC1N=C2c3ccccc3N=C(SCc3cc(=O)n4cc(Cl)ccc4n3)N2C1=O)NCc1ccccc1` (centres undefined): the max activity is 8.94%. With `Cc1ccc(-c2coc(-c3ccc(NC(=O)c4ccco4)cc3)n2)c(C)c1`, the max activity is 11.6%.

As to `CCOc1ccc(-c2nc(CSc3nc4c(c(=O)[nH]3)CN(C(C)C)CC4)c(C)o2)cc1OC`, the max activity is 21% [at 2.6 µM]. The same measure for `O=C(CCC1N=C2c3ccccc3N=C(SCc3ccccc3F)N2C1=O)NCc1ccc(F)cc1` (centres undefined): 12.5% [at 1.35 µM]; for `O=C(CCC1N=C2c3ccccc3N=C(SCc3ccccc3F)N2C1=O)NCCc1ccccc1` (centres undefined): 25.3% [at 0.16 µM]; for `COc1ccc(CNC(=O)CCC2N=C3c4ccccc4N=C(SCc4ccccc4F)N3C2=O)cc1` (centres undefined): -23.7% [at 0.35 µM]. Under `COc1ccc(CNC(=O)CCC2N=C3c4ccccc4N=C(SCc4ccc(Cl)cc4)N3C2=O)cc1` (centres undefined) stands -5.19% [at 0.68 µM]; under `CCc1c(C)sc2c1CCN(Cc1nc(-c3ccccc3Cl)oc1C)C2c1ccccc1` (centres undefined), 11.5% [at 10 µM]. Turning to `CCc1ccc2c(c1)cc(S(=O)(=O)c1ccccc1)c(=O)n2CC(=O)NC(C)CC` (centres undefined), the max activity was -8.4%. Take `Cc1ccc(-c2nc(Cn3nnc(-c4nc(-c5ccncc5)no4)c3C)c(C)o2)cc1`: the max activity was 8.58% [at 10 µM].

On to `CCc1c(C)sc2c1CCN(Cc1nc(-c3ccccc3C)oc1C)C2c1ccccc1` (centres undefined), for which the max activity is 25.6% [at 5 µM]. Take `CCc1c(C)sc2c1CCN(Cc1nc(-c3ccc(OC)cc3OC)oc1C)C2c1ccccc1` (centres undefined): the max activity was 15.7%. Under `CCC(=O)N1CC(=O)N2[C@H](CO)[C@H](c3ccc(C#CCC(C)C)cc3)[C@H]2C1` stands 9.28% [at 10 µM].

Consider `O=C(c1cccc(F)c1)N1CC(=O)N2[C@@H](CO)[C@H](c3ccc(/C=C/c4ccccc4)cc3)[C@@H]2C1`, for which the max activity was 14.7% [at 5 µM].

Regarding `CCC(=O)N1CC(=O)N2[C@@H](CO)[C@H](c3ccc(C#CCC(C)C)cc3)[C@@H]2C1`, the max activity was 20.4% [at 10 µM]. With `CCC(=O)N1CC(=O)N2[C@@H](CO)[C@@H](c3ccc(C#CCC(C)C)cc3)[C@@H]2C1`, the max activity was 22.8% [at 10 µM]. For the molecule `CC(C)CC#Cc1ccc([C@H]2[C@@H](CO)N3C(=O)CN(C(=O)c4cccc(F)c4)C[C@@H]23)cc1`, the max activity was 19.1% [at 10 µM]. The same measure for `CCc1ccc(CNc2nc(-c3ccc(OC)cc3)nc3ccccc23)cc1`: -7.47% [at 0.16 µM]; for `COc1ccccc1NC(=O)N1CCN(Cc2nc(-c3cccc(Cl)c3)oc2C)CC1`: 15.9% [at 1.35 µM]. With `COc1ccc(NC(=O)Nc2ccc(-c3nc(-c4ccccc4)co3)cc2)cc1OC`, the max activity was 91.2%. Regarding `O=C(Cc1cccc(F)c1)N1CCC2(CC1)Nc1ccccc1-n1cccc12`, the max activity was 9.66% [at 10 µM].

With `COc1cc(NC(=O)Nc2ccc(-c3nc(-c4ccccc4)co3)cc2)cc(OC)c1OC`, the max activity is 43.1%.

Regarding `CCc1ccc2c(c1)cc(S(=O)(=O)c1ccccc1)c(=O)n2CC(=O)N1CCCCC1`, the max activity is 9.02% [at 0.16 µM]. Regarding `CC(c1cc2ccccc2s1)N(O)C(N)=O` (centres undefined), the max activity is 22.5%. Under `Cc1ccc2c(c1)cc(S(=O)(=O)c1ccccc1)c(=O)n2CC(=O)NCc1ccc(F)cc1` stands 3.98% [at 10 µM]; under `COc1ccc(-c2nc(Cn3nnc(-c4nc(-c5ccc(Cl)c(F)c5)no4)c3C)c(C)o2)cc1`, -11.8% [at 10 µM]; under `CCN1C(=O)CCc2cc(NC(=O)Cc3cccs3)ccc21`, -9.98% [at 0.35 µM].

`Cc1ccc(-c2coc(-c3ccc(NC(=O)Nc4ccc(C)c(C)c4)cc3)n2)cc1`: the max activity was 12% [at 2.6 µM]. Under `CCN1C(=O)CCc2cc(NC(=O)c3cccc(C#N)c3)ccc21` stands -7.75% [at 0.16 µM]; under `N#Cc1cccc(C(=O)N2CCC3C2CC(=O)N3Cc2ccncc2)c1` (centres undefined), 25.6%.

On to `Cc1oc(-c2ccccc2)nc1Cn1nnc(-c2nc(-c3cccc(F)c3)no2)c1C`, for which the max activity is 9.95%. Regarding `COc1ccc2c(c1)NC1(CCN(C(=O)Cc3ccccc3)CC1)c1cccn1-2`, the max activity was 5.44% [at 0.35 µM]. For `CCOc1ccc(NC(=O)COc2nc(CC)nc3ccccc23)cc1`, the max activity was 16% [at 10 µM]. Regarding `Cc1ccc(S(=O)(=O)Nc2ccc3c(c2)C(=O)N([C@H](C)CO)C[C@H](C)[C@H](CN(C)Cc2ccc(C(F)(F)F)cc2)O3)cc1`, the max activity was 19.4% [at 10 µM]. As to `CCOc1ccc(-c2nc3c(s2)CN(S(=O)(=O)c2ccccc2Cl)CC3)cc1`, the max activity is 22.6%. On to `O=C(c1cccc(F)c1)N1CCC2(CC1)Nc1ccc(Cl)cc1-n1cccc12`, for which the max activity is 9.53% [at 0.68 µM]. For the molecule `CCOc1ccccc1NC(=O)CN1CCC2(CC1)N=C(c1ccc(F)cc1)C(=O)N2`, the max activity is 13%.

`Cc1nc(CCNC(=O)[C@H]2CCCN2S(=O)(=O)c2cccc(Cl)c2)cs1`: the max activity is -9.1% [at 0.35 µM]. Under `CCOc1ccc(-c2nc(CN(c3ccc(OC)cc3)S(=O)(=O)c3ccc(C)cc3)c(C)o2)cc1` stands 8.75% [at 1.35 µM]; under `Cc1ccc2c(c1C)-n1cccc1C1(CCN(C(=O)Cc3ccccc3)CC1)N2`, 4.08% [at 0.68 µM]. As for `CCOc1ccc(-c2nc(CN(c3ccccc3)S(=O)(=O)c3cccs3)c(C)o2)cc1OC`, the max activity is -33.6% [at 10 µM]. For the molecule `CCOc1ccc(-c2nc(CN(c3ccc(C)cc3)S(=O)(=O)c3cccs3)c(C)o2)cc1OC`, the max activity was 101% [at 10 µM]. Regarding `COc1ccccc1NC(=O)N1CCc2nc(-c3ccc(OC)c(OC)c3)sc2C1`, the max activity is 6.68% [at 0.16 µM]. The same measure for `C[C@]12CCC3=C4CCC(=O)C=C4CC[C@H]3[C@@H]1CC[C@@]2(O)CC#N`: 15.3%; for `Cc1ccc(N2CCC[C@]3(C(=O)O)CN(CCN(C)C)C[C@H]3C2)nn1`: 40.3%; for `Cc1cccc(N2CCN(C(=O)c3ccc(-c4csc(C5CC5)n4)cc3)CC2)c1C`: -9.59% [at 0.35 µM]. Turning to `COc1ccc(C2=NC3(CCN(CC(=O)Nc4cccc(Cl)c4)CC3)NC2=O)cc1`, the max activity was -14.8% [at 2.6 µM]. Under `CSc1cccc(NC(=O)CN2CCC3(CC2)N=C(c2cccc(F)c2)C(=O)N3)c1` stands 27.3%; under `Cc1ccccc1NC(=O)CN1CCC2(CC1)N=C(c1cccc(Cl)c1)C(=O)N2`, -14.5%; under `COc1cccc(NC(=O)CN2CCC3(CC2)N=C(c2cccc(Cl)c2)C(=O)N3)c1`, -20.4% [at 0.68 µM]. The same measure for `CSc1cccc(NC(=O)CN2CCC3(CC2)N=C(c2ccc(Cl)cc2)C(=O)N3)c1`: -30.9%; for `Cc1ccc(C2=NC3(CCN(CC(=O)Nc4ccc(Cl)cc4)CC3)NC2=O)cc1`: 19.9% [at 1.35 µM]; for `COc1ccccc1NC(=O)CN1CCC2(CC1)N=C(c1cccc(C)c1)C(=O)N2`: 13.7% [at 0.35 µM]. In the case of `COc1ccc(NC(=O)CN2CCC3(CC2)N=C(c2ccc(C)cc2)C(=O)N3)c(OC)c1`, the max activity was -8.99% [at 5 µM].
